The full ranking holds about 8,300 sequences; the median of “log2 fold change of degron read counts, EGFP-low vs EGFP+ sorted cells (limma voom), compound-induced degradation” is about -1.1, and the highest 2% start at about 3.2. Shown is part of a subset that was picked to be rich in the highest values.
B1: 46F_47F_49P_50I_52G_53H_54D_55F_67L_, Q9UKT9 (peptide)
chain: FFCPICGHDFTQKGNLLRHIKL
B2: 46F_47L_49E_50I_52G_53A_54Y_55F_67L_, Q9UKT9 (peptide)
chain: FLCEICGAYFTQKGNLLRHIKL
B3: 46F_47Q_49N_50I_52G_53A_54P_55F_67L_, Q9UKT9 (peptide)
chain: FQCNICGAPFTQKGNLLRHIKL
B4: 46F_47A_49N_50I_52G_53A_54P_55F_67L_, Q9UKT9 (peptide)
chain: FACNICGAPFTQKGNLLRHIKL
B5: 46F_47M_49N_50I_52G_53A_54P_55F_67L_, Q9UKT9 (peptide)
chain: FMCNICGAPFTQKGNLLRHIKL
B6: 46F_47H_49N_50Q_52G_53A_54P_55F_67L_, Q9UKT9 (peptide)
chain: FHCNQCGAPFTQKGNLLRHIKL
B7: 46F_47F_49N_50I_52G_53A_54P_55F_67L_, Q9UKT9 (peptide)
chain: FFCNICGAPFTQKGNLLRHIKL
B8: 46F_47D_49N_50I_52G_53A_54P_55F_67L_, Q9UKT9 (peptide)
chain: FDCNICGAPFTQKGNLLRHIKL
B9: 46F_47K_49N_50I_52G_53A_54P_55F_67L_, Q9UKT9 (peptide)
chain: FKCNICGAPFTQKGNLLRHIKL
B10: 46F_47H_49N_50I_52G_53A_54P_55F_67L_, Q9UKT9 (peptide)
chain: FHCNICGAPFTQKGNLLRHIKL
B11: 46F_47S_49N_50I_52G_53A_54P_55F_67L_, Q9UKT9 (peptide)
chain: FSCNICGAPFTQKGNLLRHIKL
B12: 46F_47W_49E_50I_52G_53R_54F_55F_67L_, Q9UKT9 (peptide)
chain: FWCEICGRFFTQKGNLLRHIKL
B13: 46F_47V_49N_50Q_52G_53H_54R_55F_67L_, Q9UKT9 (peptide)
chain: FVCNQCGHRFTQKGNLLRHIKL
B14: 46F_47W_49P_50I_52G_53H_54T_55F_67L_, Q9UKT9 (peptide)
chain: FWCPICGHTFTQKGNLLRHIKL
B15: 46F_47V_49E_50Q_52G_53A_54D_55F_67L_, Q9UKT9 (peptide)
chain: FVCEQCGADFTQKGNLLRHIKL
B16: 46F_47C_49N_50I_52G_53A_54K_55F_67L_, Q9UKT9 (peptide)
chain: FCCNICGAKFTQKGNLLRHIKL
B17: 46F_47K_49P_50I_52G_53R_54A_55F_67L_, Q9UKT9 (peptide)
chain: FKCPICGRAFTQKGNLLRHIKL
B18: 46F_47W_49E_50V_52G_53A_54A_55F_67L_, Q9UKT9 (peptide)
chain: FWCEVCGAAFTQKGNLLRHIKL
B19: 46F_47C_49E_50V_52G_53A_54A_55F_67L_, Q9UKT9 (peptide)
chain: FCCEVCGAAFTQKGNLLRHIKL
B20: 46F_47H_49E_50V_52G_53A_54A_55F_67L_, Q9UKT9 (peptide)
chain: FHCEVCGAAFTQKGNLLRHIKL
B21: 46F_47Y_49E_50V_52G_53A_54A_55F_67L_, Q9UKT9 (peptide)
chain: FYCEVCGAAFTQKGNLLRHIKL
B22: 46F_47Y_49N_50V_52G_53A_54A_55F_67L_, Q9UKT9 (peptide)
chain: FYCNVCGAAFTQKGNLLRHIKL
B23: 46F_47G_49E_50V_52G_53A_54A_55F_67L_, Q9UKT9 (peptide)
chain: FGCEVCGAAFTQKGNLLRHIKL
B24: 46F_47W_49N_50V_52G_53A_54A_55F_67L_, Q9UKT9 (peptide)
chain: FWCNVCGAAFTQKGNLLRHIKL
B25: 46F_47C_49N_50V_52G_53A_54A_55F_67L_, Q9UKT9 (peptide)
chain: FCCNVCGAAFTQKGNLLRHIKL
B26: 46F_47Y_49P_50V_52G_53A_54A_55F_67L_, Q9UKT9 (peptide)
chain: FYCPVCGAAFTQKGNLLRHIKL
B27: 46F_47Q_49E_50V_52G_53A_54A_55F_67L_, Q9UKT9 (peptide)
chain: FQCEVCGAAFTQKGNLLRHIKL
B28: 46F_47N_49E_50V_52G_53A_54A_55F_67L_, Q9UKT9 (peptide)
chain: FNCEVCGAAFTQKGNLLRHIKL
B29: 46F_47M_49E_50V_52G_53A_54A_55F_67L_, Q9UKT9 (peptide)
chain: FMCEVCGAAFTQKGNLLRHIKL

Molecular target: T1, CRBN, Q96SW2
T1 chain: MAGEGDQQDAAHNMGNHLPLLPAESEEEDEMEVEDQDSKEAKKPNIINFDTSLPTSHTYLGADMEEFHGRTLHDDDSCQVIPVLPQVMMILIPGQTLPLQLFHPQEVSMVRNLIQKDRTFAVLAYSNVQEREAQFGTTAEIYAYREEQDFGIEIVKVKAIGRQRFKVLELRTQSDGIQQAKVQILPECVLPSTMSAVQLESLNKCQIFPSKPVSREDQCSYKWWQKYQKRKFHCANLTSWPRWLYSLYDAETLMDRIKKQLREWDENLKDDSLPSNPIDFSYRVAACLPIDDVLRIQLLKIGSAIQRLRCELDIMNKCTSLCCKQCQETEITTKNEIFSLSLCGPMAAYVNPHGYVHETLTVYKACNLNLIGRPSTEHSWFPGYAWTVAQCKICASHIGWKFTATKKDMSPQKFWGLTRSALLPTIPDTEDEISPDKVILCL
Assay: log2 fold change of degron read counts, EGFP-low vs EGFP+ sorted cells (limma voom), compound-induced degradation; higher = more compound-induced degradation of the degron-EGFP fusion; degrons are variants of IKZF1/3 zinc finger 2; compound dose not given here
Details: Jurkat, 18 h
Experimental: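 Pooled library of 8380 IKZF3 ZF2 degron mutants (positions 146-167 varied within the IKZF3 130-189 degron; only the varied core is printed, flanks not printed) fused to EGFP with IRES-mCherry, lentivirally expressed in Jurkat cells. mCherry+ cells were treated with one IMiD compound for 18 h (dose not stated) and FACS-sorted into EGFP-low and EGFP+ populations. Degron sequences were counted by NGS, and log2FC (EGFP-low vs EGFP+) was estimated by limma voom over 3 biological replicates.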

[1] = compound: compound 19 (5-tert-butyl-thalidomide)
[2] = compound: compound 22 (5-morpholino-thalidomide)
[3] = compound: compound 33 (diphenyl IMiD analogue)
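Further: pooled lentiviral library of zinc finger degron-EGFP fusions in mCherry-positive Jurkat cells, FACS-sorted after compound exposure, with degron abundance counted by next-generation sequencing.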

Sequence | log2 fold change of degron read counts [1] | log2 fold change of degron read counts [2] | log2 fold change of degron read counts [3] | log2 fold change of degron read counts (compound: thalidomide)
B1 | -2.5 | -3.06 | -2.39 | -2.25
B2 | 0.402 | -0.763 | 0.888 | 1.03
B3 | 2.35 | 3.09 | 1.74 | 3.71
B4 | 3 | 2.25 | 0.28 | 1.19
B5 | 2.52 | 3.05 | 3.24 | 2.42
B6 | -0.273 | -1.39 | -1.33 | -1.72
B7 | 3.82 | 3.29 | 1.81 | 0.893
B8 | 0.00765 | 0.55 | -0.25 | 0.701
B9 | 1.75 | 0.553 | -1.66 | 1.84
B10 | 3.64 | 3.01 | 1.94 | 1.11
B11 | 2.52 | 2.26 | 1.18 | 1.71
B12 | 1.04 | 1.16 | 0.269 | -0.94
B13 | -2.83 | -3 | -2.59 | -2.33
B14 | -1.68 | -1.6 | -1.41 | -2.18
B15 | -3.51 | -2.64 | -2.37 | -2.14
B16 | 1.13 | 0.951 | -1.32 | 1.19
B17 | -2.37 | -1.6 | -2.65 | -0.307
B18 | 3.39 | 3.9 | 2.77 | 1.54
B19 | 3.57 | 2.96 | 2.1 | 2.35
B20 | 3.08 | 2.89 | 1.84 | 0.737
B21 | 3.87 | 3.7 | 2.98 | 1.8
B22 | 1.57 | 2.01 | 1.33 | -0.954
B23 | 2.88 | 2.24 | 1.96 | 1.02
B24 | 1.25 | 2.85 | 1.15 | -0.34
B25 | 0.855 | 0.945 | 0.918 | 0.447
B26 | 2.93 | 2.85 | 2.36 | 0.969
B27 | 2.72 | 3.34 | 2.22 | 3.65
B28 | 3.07 | 1.6 | 0.0337 | 0.576
B29 | 2.23 | 2.48 | 2.75 | 2.28
